Source: PubChem BioAssay
In the library only some 2.7% were active in any assay of this set; here they are far more common.
Shn3 3UTR inh: Schnurri-3 reporter inhibition in Clone20 osteoblasts; Clone20 osteoblast Shn3 3'UTR firefly luciferase, 24 h; inhibition, % at 12.5 µM; hit rate 0.52% among 360,000; AID 588674;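 active = mean inhibition of at least 75% with every replicate also reaching 75%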
HIF-2a inh: inhibitors of HIF-2a | 786-0 RCC cells HIF-2a reporter, luciferase luminescence, overnight | inhibition, % at 18.8 µM | hit rate 0.72% among 360,000 | AID 624352;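 active = inhibition of the luminescence signal of 40% or more relative to plate controls, in a single-dose primary screen at 18.75 µM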
Peg3 prom inh: Peg3 promoter activity inhibition. hit rate 1.7% among 360,000. HeLa PEG-Prom luciferase reporter, luminescence, overnight. inhibition, % at 20 µM;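 active = inhibition of at least 50% at 20 µM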
MITF TRPM1 inh: inhibitors of MITF-driven TRPM1 promoter in melanoma cells | SK-MEL-5 TRPM1 promoter luciferase, 24 h | inhibition, % at 12.5 µM | hit rate 0.83% among 330,000 | AID 488899;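 active = mean inhibition across replicates of 60% or more, whatever share of single replicates reaches that level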
KKLEB tox: counter-screen for CF NF-kB inhibitors: cytotoxicity; KKLEB CF airway cells viability, ATPlite luminescence, overnight; stronger effect = lower value; cells stimulated with P. aeruginosa culture filtrate; activity change (cytotoxicity), % at 5 µM; hit rate 0.36% among 360,000; AID 602141;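 active = corrected activity change at or below -50% at 5 µM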
CF NFkB inh: blocks PAF-induced NF-kB reporter in cystic fibrosis cells. KKLEB NF-kB-GFP reporter, GFP fluorescence overnight. inhibition, % at 5 µM. hit rate 0.86% among 360,000. AID 588850;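 active = at least 50% inhibition at 5 µM, scaled per plate between neutral and stimulator controls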;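 note: PAF is a Pseudomonas aeruginosa culture filtrate used as stimulus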
CF NFkB inh conf: CF NF-kB inhibition confirmation, single concentration; shares compounds with CF NFkB inh; inhibition, % at 5 µM; KKLEB CF airway cells, PAF-induced NF-kB-GFP fluorescence, overnight; hit rate 64% among 1,300; in the data active = inhibition above about 40%;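 note: stimulus PAF is a Pseudomonas aeruginosa filtrate and not platelet activating factor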
Mdm2 MdmX conf: confirmation of inhibitors of human Mdm2/MdmX interaction, set 2; hit rate 99% among 740; inhibition, % at 8 µM; AID 504601; shares compounds with HIF-2a inh; SaOS-2 split-luciferase Mdm2/MdmX complementation, luminescence;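 active = mean inhibition of the luminescence signal across two replicates at or above 26 percent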
Target sequence (O15151 whole entry, looked up): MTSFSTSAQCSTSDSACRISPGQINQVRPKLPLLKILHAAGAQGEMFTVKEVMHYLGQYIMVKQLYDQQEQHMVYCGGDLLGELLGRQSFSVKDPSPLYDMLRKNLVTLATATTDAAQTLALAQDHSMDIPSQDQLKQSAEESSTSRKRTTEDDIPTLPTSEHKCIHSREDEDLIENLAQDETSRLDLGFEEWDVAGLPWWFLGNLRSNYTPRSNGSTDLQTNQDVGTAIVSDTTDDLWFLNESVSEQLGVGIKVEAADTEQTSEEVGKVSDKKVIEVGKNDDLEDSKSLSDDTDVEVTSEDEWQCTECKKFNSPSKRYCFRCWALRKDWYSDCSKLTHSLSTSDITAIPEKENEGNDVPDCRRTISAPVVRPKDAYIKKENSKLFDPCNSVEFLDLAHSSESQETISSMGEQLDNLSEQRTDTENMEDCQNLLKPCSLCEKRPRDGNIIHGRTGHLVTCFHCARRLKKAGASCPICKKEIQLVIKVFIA
Target sequence (Q00987 whole entry, looked up): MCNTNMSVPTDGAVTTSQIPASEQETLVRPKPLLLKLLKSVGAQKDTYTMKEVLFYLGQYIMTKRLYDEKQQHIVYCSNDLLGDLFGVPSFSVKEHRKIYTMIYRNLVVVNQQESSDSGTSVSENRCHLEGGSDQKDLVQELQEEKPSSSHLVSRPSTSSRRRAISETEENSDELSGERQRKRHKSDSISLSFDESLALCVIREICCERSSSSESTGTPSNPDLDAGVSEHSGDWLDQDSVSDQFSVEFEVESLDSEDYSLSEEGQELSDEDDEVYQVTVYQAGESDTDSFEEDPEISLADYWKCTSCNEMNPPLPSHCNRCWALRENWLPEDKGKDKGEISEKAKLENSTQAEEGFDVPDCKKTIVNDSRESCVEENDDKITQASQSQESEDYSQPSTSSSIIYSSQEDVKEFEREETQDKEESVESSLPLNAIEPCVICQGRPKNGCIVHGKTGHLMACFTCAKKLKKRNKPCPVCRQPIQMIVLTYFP
HIF-2a conf: HIF-2a inhibition, single concentration confirmation. hit rate 56% among 1,800. 786-0 RCC cells, HIF-2a luciferase reporter luminescence, overnight. shares compounds with HIF-2a inh. AID 651580. inhibition, % at 18.8 µM;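 active = mean inhibition across four replicates of at least 40 percent at the single tested concentration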
HIF-1a cs: HIF-1a inhibition counter-screen for HIF-2a hits; shares compounds with HIF-2a inh; MiaPaCa-2 HIF-1a luciferase reporter, desferoxamine, overnight; inhibition, % at 18.8 µM; hit rate 72% among 1,800; AID 651589;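 active = mean inhibition of the reporter signal across four replicates at the single tested dose of 50% or more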
Large screens that a line does not name were inactive (follow-up assays come after a bar, where shown).

COc1cc2c(c(OC)c1O)-c1ccc(OC)c(=O)cc1C(NC(=O)C(F)(F)F)CC2 (configuration not stated)	CF NFkB inh 51.0 | CF NFkB inh conf 87.4
COc1ccc(C(c2nnnn2-c2ccc3c(c2)OCCO3)N2CCC(n3c(=O)[nH]c4ccccc43)CC2)cc1 (configuration not stated)	Peg3 prom inh 62.5, CF NFkB inh 61.0 (no result: MITF TRPM1 inh) | CF NFkB inh conf inactive
CCC1(c2ccc(C)cc2)C(=O)NC(=S)NC1=O	none (no result: MITF TRPM1 inh)
N#CC(=C(O)c1ccc(S(=O)(=O)N(CCCl)CCCl)cc1)c1nc2ccccc2[nH]1	none
COc1ccc(-n2nnnc2C(CCc2ccccc2)N2CCC(n3c(=O)[nH]c4ccccc43)CC2)cc1 (configuration not stated)	Peg3 prom inh 98.8, CF NFkB inh 75.0 (no result: MITF TRPM1 inh) | CF NFkB inh conf 88.2
O=S(=O)(c1ccccc1)C1CN1c1c(F)c(F)c(F)c(F)c1F (configuration not stated)	none (no result: Shn3 3UTR inh, Peg3 prom inh, MITF TRPM1 inh, KKLEB tox, CF NFkB inh)
O=C1NC(=O)C(=Cc2ccc(Cl)cc2)C(=O)N1	none (no result: Shn3 3UTR inh, Peg3 prom inh, MITF TRPM1 inh, KKLEB tox, CF NFkB inh)
COc1cc2c(c(OC)c1OC)-c1ccc(C(=O)O)cc1[C@@H](NC(C)=O)CC2	none
CC(=O)c1c(C)n(C2CCCCC2)c2ccc(O)cc12	CF NFkB inh 96.4 | CF NFkB inh conf 100.0 | Mdm2 MdmX conf 84.6
COc1ccc2c(c1)[nH]c1c(C)nccc12	HIF-2a inh 38.4, CF NFkB inh 57.3 | CF NFkB inh conf 82.9 | HIF-2a conf inactive | HIF-1a cs 86.0
c1ccc(CN2Cc3ccccc3-n3nncc3C2)nc1	none (no result: MITF TRPM1 inh)
CC1C(=O)OC2CCN3CC4OC4(COC(=O)C(C)(O)C1(C)O)C23 (configuration not stated)	none
C=C1C(C)C2C(Cc3ccccc3)NC(=O)C23OC(=O)/C=C/C(O)CCCC(C)C/C=C/C3C1O (configuration not stated)	Peg3 prom inh 57.5, CF NFkB inh 75.6 | CF NFkB inh conf 97.5
COc1ccc(CC2NCC(O)C2OC(C)=O)cc1 (configuration not stated)	Shn3 3UTR inh 96.5, HIF-2a inh 82.4, Peg3 prom inh 108.5, MITF TRPM1 inh 91.5, CF NFkB inh 80.0 | HIF-2a conf 85.3 | HIF-1a cs 104.7
COc1cc(O)cc2c1C(=O)OC(C)CCCC(=O)CCC/C=C\2 (configuration not stated)	none
C#CCCC[C@@H]1OC(=O)CNC(=O)C([C@@H](C)CC)NC(=O)[C@@H]2CCCN2C(=O)C([C@@H](C)CC)OC(=O)[C@H](Cc2ccccc2)N(C)C(=O)[C@H](C(C)C)NC(=O)C1(C)C (some centres not stated)	none (no result: MITF TRPM1 inh)
CN1C2CNC(=O)CC1C1CCC2C1 (configuration not stated)	none (no result: MITF TRPM1 inh)
CCC(C)C1NC(=O)C(NC(=O)C(CC(C)C)N(C)C(=O)C2CCCN2C(=O)C(C)O)C(C)OC(=O)C(Cc2ccc(OC)cc2)N(C)C(=O)C2CCCN2C(=O)C(CC(C)C)NC(=O)[C@H](C)C(=O)[C@H](C(C)C)OC(=O)CC1O (some centres not stated)	Shn3 3UTR inh 99.2, HIF-2a inh 83.0, Peg3 prom inh 99.8, MITF TRPM1 inh 105.3, KKLEB tox -70.1, CF NFkB inh 93.7 | HIF-2a conf 78.7 | HIF-1a cs 100.4
CCCCn1nnnc1C(CCc1ccccc1)N1CCC(n2c(=O)[nH]c3ccccc32)CC1 (configuration not stated)	Peg3 prom inh 81.9, CF NFkB inh 88.0 (no result: MITF TRPM1 inh) | CF NFkB inh conf 73.9
COC(=O)C12OCC34C(CC5C(C)=C(O)C(=O)CC5(C)C3C(O)C1O)OC(=O)C(OC(=O)/C=C(\C)C(C)C)C24 (configuration not stated)	Shn3 3UTR inh 98.8, HIF-2a inh 75.2, Peg3 prom inh 102.7, MITF TRPM1 inh 84.6, KKLEB tox -51.8, CF NFkB inh 96.5 | HIF-2a conf 68.9 | HIF-1a cs 105.7
COc1ccc(C(c2nnnn2-c2ccc(OC)cc2)N2CCC3(CC2)C(=O)NCN3c2ccccc2)cc1 (configuration not stated)	none (no result: MITF TRPM1 inh)
C[CH2][Hg][S]c1ccccc1C(=O)O	Shn3 3UTR inh 98.3, HIF-2a inh 97.4, Peg3 prom inh 93.6, MITF TRPM1 inh 95.1, KKLEB tox -88.9, CF NFkB inh 86.1 | Mdm2 MdmX conf 102.2
CC1C(c2ccccc2)OC(=O)N1C (configuration not stated)	none
Cc1c(C(=O)c2cccc3ccccc23)c2cccc3c2n1[C@H](CN1CCOCC1)CO3	HIF-2a inh 69.7, Peg3 prom inh 79.4, CF NFkB inh 55.2 | CF NFkB inh conf 64.0 | HIF-2a conf 45.9 | HIF-1a cs 78.8
CC(=O)C1C(N2CC2)CC2C3CC=C4CC(O)CCC4(C)C3CCC21C (configuration not stated)	none
NC(Cc1ccccc1Cl)c1nn[nH]n1 (configuration not stated)	none (no result: MITF TRPM1 inh)
CC(C)COC(=O)c1ccccc1C(=O)OCC(C)C	none
COc1ccc2nc(-c3ccc(CN4CCC(n5c(=O)[nH]c6ccccc65)CC4)cc3)c(-c3ccccc3)nc2c1	none (no result: Shn3 3UTR inh, Peg3 prom inh, MITF TRPM1 inh, KKLEB tox, CF NFkB inh)
O=C1C=CC(=O)C2C1C1(Cl)C(Cl)=C(Cl)C2(Cl)C1(Cl)Cl (configuration not stated)	Peg3 prom inh 65.4, CF NFkB inh 54.3 | CF NFkB inh conf inactive
O=Cc1cn(Cc2cccc([N+](=O)[O-])c2)c2ccccc12	HIF-2a inh 45.7, Peg3 prom inh 101.3 | HIF-2a conf 63.0 | HIF-1a cs inactive
CC(C)S(=O)(=O)N1Cc2ccccc2-n2nncc2C1	none (no result: MITF TRPM1 inh)
C[C@H]1CCCC(=O)CCC/C=C/c2cc(O)cc(O)c2C(=O)O1	CF NFkB inh 51.4 | CF NFkB inh conf 58.2
CCC1([N+](=O)[O-])COP(=O)(NCc2cccnc2)OC1 (configuration not stated)	none
COC(=O)C1=C(c2cccc(C#N)c2)C[C@@H]2CC[C@H]1N2C(=O)N1CCCCC1	none
CC[C@@]1(O)C(=O)OCc2c1cc1n(c2=O)Cc2cc3c(NC(=O)CN)cccc3nc2-1	none | Mdm2 MdmX conf 97.2
O=C(CN1CCOCC1)c1cccc2ccccc12	none
